Source: PubChem
Anthrax LF prot: Bacillus anthracis LF protease inhibitors, primary screen, biochemical, multiplex microsphere, MLPCN library | actives 0.12% (n = 360,000) | AID 588501, 2011 | inhibition, % at 10 µM | Lethal factor (Bacillus anthracis), P15917 | multiplex microsphere protease cleavage assay; note: plate controls were buffer without enzyme for full effect and enzyme alone for no effect
Target sequence (P15917 whole entry, looked up): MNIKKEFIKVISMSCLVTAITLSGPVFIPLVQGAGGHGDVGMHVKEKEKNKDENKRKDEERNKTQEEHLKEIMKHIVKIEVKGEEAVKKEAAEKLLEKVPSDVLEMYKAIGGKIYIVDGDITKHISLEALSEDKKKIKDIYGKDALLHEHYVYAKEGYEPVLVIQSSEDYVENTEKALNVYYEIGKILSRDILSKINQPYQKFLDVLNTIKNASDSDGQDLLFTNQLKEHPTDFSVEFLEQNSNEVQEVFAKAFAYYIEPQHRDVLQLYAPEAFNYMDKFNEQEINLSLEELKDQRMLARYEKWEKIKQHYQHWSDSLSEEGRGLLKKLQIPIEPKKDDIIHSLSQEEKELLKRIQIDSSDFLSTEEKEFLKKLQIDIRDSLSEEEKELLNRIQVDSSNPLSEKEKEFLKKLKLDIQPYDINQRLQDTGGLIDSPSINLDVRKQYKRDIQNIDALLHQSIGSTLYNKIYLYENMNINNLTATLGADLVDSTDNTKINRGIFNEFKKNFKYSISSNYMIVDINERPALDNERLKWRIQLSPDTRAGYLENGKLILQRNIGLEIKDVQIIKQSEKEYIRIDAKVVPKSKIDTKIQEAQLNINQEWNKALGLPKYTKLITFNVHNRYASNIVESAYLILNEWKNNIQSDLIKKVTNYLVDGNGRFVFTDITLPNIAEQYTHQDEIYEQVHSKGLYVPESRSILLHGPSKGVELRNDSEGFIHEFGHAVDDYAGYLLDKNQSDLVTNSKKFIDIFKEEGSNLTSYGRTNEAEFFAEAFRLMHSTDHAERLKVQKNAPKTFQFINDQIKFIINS
PriA SSB inh: inhibitors of Klebsiella pneumoniae PriA binding to SSB C-terminal tail, primary screen, biochemical, AlphaScreen; actives 0.6% (n = 430,000); inhibition, % at 33 µM; PriA–SSB C-terminal tail interaction (Klebsiella pneumoniae); AlphaScreen SSBct-PriA binding, biotinylated peptide; in the data active = inhibition mostly above about 37%, no sharp cut-off; inactive = mostly below about 20%;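 note: plate controls were negative control peptide for no effect and reference peptide for full effect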
BoNT F protease: BoNT/F light chain protease inhibitors, primary screen, biochemical, flow cytometry, MLPCN library | Botulinum neurotoxin type F light chain protease (Clostridium botulinum) | Multiplex microsphere protease cleavage assay | inhibition, % at 10 µM | actives 0.22% (n = 360,000) | AID 588497, 2011; in the data active = inhibition above about 35%, passing the limit was not always enough; inconclusive = no clear call, values can overlap the other calls; note: plate controls were buffer without enzyme for full effect and enzyme alone for no effect
BoNT-A LC inh2: BoNT/A light chain protease inhibitors, primary screen, biochemical, flow cytometry, MLPCN library; Botulinum neurotoxin type A light chain protease (Clostridium botulinum A str. ATCC 3502); multiplex microsphere protease substrate cleavage; inhibition, % at 10 µM; actives 0.17% (n = 360,000); note: plate controls were buffer without enzyme for full effect and enzyme alone for no effect
Autofluor counter: flagged as autofluorescent in microsphere protease counterscreen. fluorescence intensity (concentration not given with the values). actives 3.1% (n = 360,000). compound autofluorescence counterscreen, microsphere flow cytometry; stronger effect = higher value. AID 624483; in the data active = fluorescence intensity above about 16000; inconclusive = no clear call, values can overlap the other calls
* marks the source's active call; other numbers are inactive results; i = inactive; ? = inconclusive; . = no result given. Shown are actives, neighbours in structure and some others; about 3.1% of the full set was active somewhere. Cut-off read from the data, not from the text of the source, unless noted: active = inhibition above about 30%; inconclusive = no clear call, values can overlap the other calls; inactive = below that.

SMILES	Anthrax LF prot	PriA SSB inh	BoNT F protease	BoNT-A LC inh2	Autofluor counter
O=S(=O)(c1ccc(Cl)cc1)c1nc(-c2ccco2)oc1N1CCOCC1	.	-2	.	.	.
Cc1cc(C)nc(N2CCC(C(=O)NCc3cccs3)CC2)n1	0	-21	-4	?	23240*
CCN(CC)c1ccc(C=NNC(=O)Nc2nonc2N)cc1	.	21	.	.	.
CC(C)CC(NC(=O)c1cccs1)c1nnc(SCc2ccc(Cl)c(Cl)c2)n1C (stereo not given)	2	7	-1	1	2057
COc1ccc(OC)c(CC(=O)O)c1	-1	-24	-4	?	23906*
Cc1cccc(-n2nnnc2SCC(=O)NCCN2C(=O)CSC2=O)c1	-2	-6	-1	-1	22931*
O=c1ccc(-c2ccc3c(c2)OCO3)nn1Cc1nc(-c2ccc(F)cc2)no1	.	-16	.	.	.
Cc1ccc(C)c(CN2C(=O)C3(OCCCO3)c3ccccc32)c1	-3	-39	-2	-1	23436*
CCC(=O)Nc1ccccc1C(=O)OCC(=O)Nc1ccc(S(N)(=O)=O)cc1	-5	-4	-9	0	10177
COc1ccccc1-n1cnc2cc(NC(C)=O)ccc21	1	0	-3	-1	2372
CCOC(=O)C1CCCN(CC(O)COc2ccccc2C(C)=O)C1 (stereo not given)	-6	-20	-1	0	22881*
O=C(CCC(=O)OCC(=O)c1cccc([N+](=O)[O-])c1)Nc1ccccc1Cl	-2	9	-7	-4	25045*
COc1ccc(NC(=O)CN2C(=O)CC(c3ccc(C)cc3)=Nc3cccnc32)cc1Cl	.	5	.	.	.
N#Cc1nc(-c2ccccc2F)oc1N1CCCC1	-6	2	-8	-1	10768
Cc1ccn(-c2ccc(Nc3ccc(NC(=O)c4ccccc4Br)cc3)nn2)n1	.	35*	.	.	.
COc1ccc(Cn2ccnc2)cc1[N+](=O)[O-]	0	3	-6	-1	2583
O=C(NCc1ccc(F)cc1)c1cc2c(s1)CCCC2	8	-23	-14	0	3902
CCCN1C(=O)C(C)(C)COc2cc(NC(=O)C3CCCO3)ccc21 (stereo not given)	.	5	.	.	.
Cc1nc(N2CCN(c3ccccc3)CC2)nc2c1C(=O)CCC2	-3	-17	0	1	22851*
CCOC(=O)c1c(C)[nH]c(C(=O)CN2C(=O)NC(C)(c3ccc4ccccc4c3)C2=O)c1C (stereo not given)	-3	-20	-2	-2	20042*
O=C(O)CCC(=NNC(=O)CNC(=O)/C=C/c1ccccc1)c1ccccc1	.	-6	.	.	.
COc1cccc(C(=O)NCC2CCN(Cc3ccco3)CC2)c1	.	-6	.	.	.
Cc1ccc(S(=O)(=O)C(CCC(=O)c2ccc(Cl)cc2)C(N)=O)cc1 (stereo not given)	1	-13	-7	-4	21117*
COc1ccc(O)c(C=NNC(=S)Nc2cccc(S(=O)(=O)N(C)C)c2)c1	.	99	.	.	.
Cc1nnc(SCC(=O)NCc2ccco2)s1	.	-17	.	.	.
SMILES	Anthrax LF prot	PriA SSB inh	BoNT F protease	BoNT-A LC inh2	Autofluor counter
COc1ccc(/C=N/n2cnnc2)cc1COc1ccccn1	-1	.	-1	-1	23503*
O=c1ccc(-n2ccc3ccccc32)nn1CCNS(=O)(=O)c1cccnc1	.	6	.	.	.
O=C(c1cnn2c(C(F)F)cc(-c3ccccc3)nc12)N1CCOCC1	-2	0	4	3	21284*
O=C(c1ccccc1)c1ccc(OCC(O)CN2CCN(S(=O)(=O)N3CCCCC3)CC2)cc1 (stereo not given)	0	3	2	0	23589*
CC(=O)Nc1ccnc(-c2cccnc2)n1	-1	-21	3	0	9610
COc1ccc(NC(=O)c2ccc(C(=O)c3cc(OC)ccc3OC)cc2)cc1	1	9	6	6	20895*
O=C(Oc1c(Cl)cc(Cl)c2ccccc12)N1CCCC1	-4	-39	2	0	22642*
Cc1cc2cc(CNC(=O)Cc3ccccc3)ccc2n1C	.	26	.	.	.
O=C1CC2c3ccccc3CCN2C(=O)CN1Cc1ccccc1 (stereo not given)	2	.	1	0	5279
CSc1ccccc1NC(=O)Nc1ccccc1	-2	4	-8	?	25193*
COCCn1c(-c2ccc(OC)cc2)nc2oc3cc(OC)ccc3c(=O)c2c1=O	-3	-7	-5	-3	20954*
COC(=O)c1c(NC(=O)C2CCC2)sc(C(=O)N(C)C)c1C	1	-1	-6	?	17349*
Cc1ccc(-c2noc(C3CCCN(C(=O)c4ccc(F)cc4F)C3)n2)cc1 (stereo not given)	-3	-21	-5	0	11435
CCN(CC)CCCn1c(=S)[nH]c2cc(OC)c(OC)cc2c1=O	-1	2	-8	?	22782*
COc1ccccc1/C=C/C1C(C(=O)OC(C)C)=C(C)N=C2SCCC(=O)N21 (stereo not given)	.	-18	.	.	.
O=S(Cc1ccc(Cl)cc1)CC(O)(c1ccccc1)c1ccccc1 (stereo not given)	11	-13	-1	-1	10823
O=C(O)[C@H]1CCCC[C@H]1C(=O)NCCNC(=O)[C@@H]1CCCC[C@@H]1C(=O)O	-2	-4	-5	?	23932*
CCOC(=O)c1c2c3c(cccc3n(C)c1=O)C(=O)c1ccccc1-2	-9	19	40*	26	2922
CC(C)(C)C(=O)Nc1ccc(Oc2ccc3c(c2)C(=O)N(c2ccc(O)cc2)C3=O)cc1	?	-4	?	?	?
Cc1cc(C(=O)Nc2nc(-c3cc4ccccc4o3)cs2)n(C)n1	.	-3	.	.	.
COc1ccc2[nH]c(=O)c(C(c3nnnn3C3CCCCC3)N3CCN(C)CC3)cc2c1 (stereo not given)	5	4	2	0	9789
O=C1NC(=O)C2(Cc3ccccc3N3CCOCC32)C(=O)N1c1ccccc1 (stereo not given)	-1	2	0	1	22770*
Cc1ccc(P(=O)(CC(=O)O)c2ccc(C)cc2)cc1	-3	-3	-7	-3	24105*
COc1cc(NS(=O)(=O)c2ccc(NC(=O)c3ccc(C)o3)cc2)nc(OC)n1	-8	-10	19	?	16150*
COc1ccc(C(=O)c2cn[nH]c2-c2cc(Cl)ccc2O)cc1	0	-18	2	-1	16806*
SMILES	Anthrax LF prot	PriA SSB inh	BoNT F protease	BoNT-A LC inh2	Autofluor counter
CC(=O)c1ccc(-n2c(C)ccc2-c2ccccc2)cc1	-6	-6	-2	1	23002*
O=C(c1ccc2c(=O)n(Cc3ccc4c(c3)OCO4)c(=S)[nH]c2c1)N1CCCCC1	-2	-14	3	3	22165*
CC1(C)Cc2c(sc3nc(-c4ccccc4)n(N)c(=O)c23)CO1	-1	-5	-6	0	2918
Cc1nn(-c2ccccc2)c(N2CCCC2)c1C=NNc1ccc(S(N)(=O)=O)cc1[N+](=O)[O-]	.	80*	.	.	.
O=C(Nc1cc(C(F)(F)F)ccc1Cl)c1ncc(-c2ccccc2)o1	.	-11	.	.	.
O=c1c2c(cnn2-c2ccccc2)c(C2CC2)nn1CCc1ccccc1	.	-1	.	.	.
CCOc1ccccc1CNC(=O)C1CCCN(c2nnc(C)c3c(C)n(-c4ccccc4)nc23)C1 (stereo not given)	2	-17	14	-8	19018*
